This is a sample that favours compounds with a hit; in the whole collection about 10% have one here.
Six1-Eya2 blk: inhibitors of human Six1/Eya2 interaction; Q15475+O00167; activity change, % (no concentration beside the values); 360,000 tested, 0.56% active; AlphaScreen GST-Six1/His-Eya2 binding, biochemical; hits give low values; AID 651725; in the data active = activity change below about -65%; inconclusive = mostly about -30% to -63%
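GST-Six1 + His-Eya2 (5X stock: 250/500 nM); Tris pH 8.0, 300 mM NaCl, 0.05% BSA, 0.02% Tween 20; GSH donor/Ni acceptor beads; 1 h 37 °C dark; AlphaScreen readout.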
JMJD2A Tudor: blocks the human JMJD2A Tudor domain; O75164; AlphaScreen JMJD2A-Tudor / H3K4me3 peptide binding; Potency, µM (highest dose often 114 µM), actives largely listed as inhibitors; 390,000 tested, 4.4% active; also: nearly all actives have a fitted effect of over 50% in size
BAZ2B block: blocks human BAZ2B; Q9UIF8; AlphaScreen BAZ2B-H3K14Ac peptide displacement; Potency, µM (highest dose often 114 µM), usual class: inhibitors; 360,000 tested, 4.4% active; also: nearly all actives have a fitted effect of over 60% in size
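Protein-peptide AlphaScreen: BAZ2B 50 nM, b-H3K14Ac 50 nM, 1x PBS pH 7.4 + 0.01% Tween-20. Preincubation 30 min RT; cpd 30 min RT (top 110 uM); beads 20 min RT, light-protected.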
G9a inh: inhibitors of human histone lysine methyltransferase G9a; Q96KQ7; G9a H3K9 monomethylation, AlphaScreen, 2 h; Potency, µM (titrated, usually from 102 µM), most hits filed as inhibitors; 350,000 tested, 8.8% active; AID 504332; also: nearly all actives have a fitted effect of over 75% in size
Target sequence (Q96KQ7 913-1193 limits assumed): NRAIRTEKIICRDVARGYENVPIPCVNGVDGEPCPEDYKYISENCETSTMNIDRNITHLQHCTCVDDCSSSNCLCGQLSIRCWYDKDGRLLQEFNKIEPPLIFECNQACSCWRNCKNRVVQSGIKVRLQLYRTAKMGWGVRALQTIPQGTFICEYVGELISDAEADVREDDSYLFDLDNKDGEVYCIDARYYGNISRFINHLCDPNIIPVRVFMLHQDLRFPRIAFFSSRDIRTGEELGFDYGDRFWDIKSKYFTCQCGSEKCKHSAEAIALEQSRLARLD
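Enzyme 20 nM + cpd, 15 min RT; add b-H3K9 pep 500 nM / SAM 20 uM; 2 h RT; anti-H3K9me1 Ab 0.5 ug/mL + SA donor / anti-rabbit acceptor beads 20 ug/mL each, 10 min; AlphaScreen read.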
CtBP-E1A inh: inhibitors of CtBP/E1A interaction; AlphaScreen GST-E1A/His-CtBP binding, 1536-well; hits give low values; activity change, % (no concentration beside the values); 340,000 tested, 0.49% active; in the data active = activity change below about -65%; inconclusive = mostly about -30% to -63%
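Homogeneous bead-based format: GST-tagged E1A captured on glutathione donor beads, His-tagged CtBP on nickel acceptor beads; compounds precede bead addition by 2 h at 37 °C.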
HP1b chromo inh: inhibitors of HP1-beta chromodomain binding to methylated histone tails; P83916; AlphaScreen HP1-beta / biotin-H3K9me3 peptide binding; 390,000 tested, 0.56% active; AID 540317; Potency, µM (titrated, usually from 114 µM), actives largely listed as inhibitors; also: nearly all actives have a fitted effect of over 70% in size
Target sequence (P83916 whole entry, looked up): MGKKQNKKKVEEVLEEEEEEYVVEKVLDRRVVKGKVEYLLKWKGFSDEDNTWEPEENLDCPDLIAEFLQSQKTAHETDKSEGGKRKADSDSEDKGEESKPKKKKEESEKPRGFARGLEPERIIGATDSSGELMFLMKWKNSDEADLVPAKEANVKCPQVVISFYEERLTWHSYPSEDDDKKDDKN
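AlphaScreen: HP1-beta (50 nM) preformed 30 min with biotin-H3(1-18)K9me3 peptide (50 nM) in PBS pH 7.4, 0.01% Tween-20. Compound added for 30 min at RT, then streptavidin donor/nickel chelate acceptor beads (10 ug/mL) for 30 min.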
Numbers stand for hits; - = inactive; ? = inconclusive; . = not tested or not shown; [ ] = remark or other dose. Unless noted, calls follow the shape of the dose curve; as a rule, active = well fitted inhibition curve with a large enough effect; inconclusive = small, poorly fitted or top-dose-only effect; inactive = no such curve, though single readings can be large or run the other way.

SMILES | Six1-Eya2 blk | JMJD2A Tudor | BAZ2B block | G9a inh | CtBP-E1A inh | HP1b chromo inh
O=C(NCc1nnc(SCC(=O)N2CCN(c3ccccc3)CC2)o1)c1ccc(F)cc1 | - | - | - | 79µM | - | -
O=C(COc1ccc2c(c1)oc(=O)c1ccccc12)NCC1CCC(C(=O)O)CC1 (stereo unspecified) | - | - | - | -[12.7 µM] | - | -
COc1ccc(C(=O)NNC(=O)CCCCC(=O)NNC(=O)c2ccc(OC)cc2)cc1 | - | - | . | ? | . | -
CCN(CC)CCNc1nc(-c2ccc(OC)cc2)c(-c2ccc(OC)cc2)s1 | - | ? | ? | . | - | -
C=CCSC1=C(C#N)C(c2cccc(OC)c2)CC(=O)N1 (stereo unspecified) | - | - | - | 45µM | - | -
Oc1ccccc1/C=N/N1CCCCC1 | - | - | . | - | - | -
Cc1ccc(/C=N/NC(=O)c2cccc(S(=O)(=O)Nc3ccccc3Cl)c2)s1 | ? | ? | - | 50µM | ? | -
O=C(CN1CCCC1)OCCCC1CCCCC1 | - | - | - | 56.2µM | - | -
Cc1noc(-c2ccc(-c3noc(-c4cccc(F)c4)n3)cc2)n1 | . | - | - | - | . | -
COc1ccc(-c2nc3c(c(SCc4ccc(Br)cc4)n2)Cc2c(CO)cnc(C)c2O3)cc1 | . | - | - | - | . | -
CCOC(=O)C(=NC(C)CC)NNc1cccc(C(F)(F)F)c1 (stereo unspecified) | - | - | ? | ? | - | -
O=C(COc1ccccc1)N=C1SC2CS(=O)(=O)CC2N1c1ccccc1 (stereo unspecified) | - | - | - | - | - | -
CC1CCCN(c2ccc(C(=O)Nc3nnc(C4CC4)s3)cc2[N+](=O)[O-])C1 (stereo unspecified) | - | ? | - | - | - | -
O=S(=O)(Nc1ccc(F)c(C(F)(F)F)c1)c1ccc(N2CCCCS2(=O)=O)cc1 | . | - | - | - | . | -
COC(=O)c1cc(CC(=O)c2ccc(O)cc2O)c(C)o1 | - | - | ? | - | - | -
CCOCc1nnc(NC(=O)CSc2ccccc2)s1 | - | - | - | -[12.7 µM] | - | -
FC(F)(F)c1nc(=S)c2ccccc2[nH]1 | - | 50µM | - | - | - | ?
COc1ccc(C(=O)NCCC2=CCCCC2)cc1[N+](=O)[O-] | - | - | - | - | - | -
COc1ccc(C(=O)NCCNc2nc3cc(C)cc(C)c3cc2C#N)c(OC)c1 | - | . | . | . | - | .
COc1cc(/C=N/NC(=O)c2nnn(-c3nonc3N)c2-c2cccs2)ccc1O | - | - | - | - | . | -
CCOc1ccc(CN(CCC#N)C(=S)NC(=O)c2ccccc2)cc1 | - | - | - | 1.41µM | . | -
COc1ccc(O)c(/C=N/NC(=O)c2c(C)nnn2-c2nonc2N)c1 | - | ? | ? | 79µM | - | -
C=CCn1c(C)cc(-c2csc(NC(=O)CCc3nc4ccccc4c(=O)[nH]3)n2)c1C | - | - | ? | 32µM | - | -
Cc1cccc(C)c1Nc1c(-c2ccsc2)nc2ncccn12 | - | - | - | ? | - | -
O=C(NCc1ccccc1)NCc1cccs1 | - | - | - | . | - | -
SMILES | Six1-Eya2 blk | JMJD2A Tudor | BAZ2B block | G9a inh | CtBP-E1A inh | HP1b chromo inh
CC(C)(C)c1ccc(C2C3=C(CCCC3=O)NC3=C2C(=O)c2ccccc23)cc1 (stereo unspecified) | - | 25µM | ? | 40µM | - | -
CCOCc1cc(CN2CCN(c3ccccc3OC)CC2)c(O)c2ncccc12 | . | 22µM | 5.6µM | - | . | -
COc1cccc(/C=N/NC(=O)c2[nH]c(C)c(C(=O)N/N=C/c3cccc(OC)c3O)c2C)c1O | -92 | ? | - | -[12.7 µM] | - | -
Cc1cc(NC(=O)c2cccn2-c2nnc(N3CCCCC3)s2)ccc1Br | . | ? | 71µM | - | . | -
O=C(NCc1ccco1)c1ccc(CS(=O)(=O)Cc2ccc(Cl)cc2)o1 | - | - | - | - | - | -
COc1ccc(OCc2cc(C3Nc4ccccc4C(=O)N3Cc3ccccc3)ccc2OC)cc1 (stereo unspecified) | . | - | . | . | . | .
CCN1CCN(Cc2ccc(NC(=O)c3cc(NC(=O)c4cnn(-c5ccccc5)c4N)cc(OC)c3)cc2C(F)(F)F)CC1 | - | ? | ? | ? | - | -
CCc1ccc(-c2cc(N)n(-c3ccccc3)n2)cc1 | - | ? | . | 45µM | - | ?
CC(=NNC(=S)N(Cc1ccccn1)Cc1ccccn1)c1cnccn1 | -90 | 18µM | . | . | - | ?
Cc1ccccc1NC(=O)C1CCN(C(=O)c2ccc(F)cc2)CC1 | . | - | - | - | . | -
CC(C)Cc1nnc(NC(=O)CN2C(=O)c3ccccc3C2=O)s1 | - | - | - | 25µM | - | -
O=C(c1ccco1)N1CCN(C(c2ccc(Cl)cc2)c2nnnn2CC2CCCO2)CC1 (stereo unspecified) | - | 79µM | ? | -[12.7 µM] | - | -
Cc1cccc2cc(C3CC(c4cccs4)=NN3C(=O)CCC(=O)O)c(Cl)nc12 (stereo unspecified) | - | 32µM | ? | - | - | -
COC(=O)C1=C(O)/C(=C\c2ccc(CNC(=O)C(=O)Nc3ccc(C)cc3)o2)N=C1C | - | ? | 32µM | 32µM | - | -
COc1nccnc1NS(=O)(=O)c1ccc(N=Cc2c(C)[nH]n(-c3ccc(C)c(C)c3)c2=O)cc1 | ? | ? | ? | 44.7µM | ? | -
O=C(N/N=C/c1ccncc1)c1cccc(N/N=C/c2ccncc2)c1 | - | ? | - | ? | - | -
CCOc1ccc(S(=O)(=O)N(CC)CC(=O)NC2CCS(=O)(=O)C2)cc1 (stereo unspecified) | - | - | - | -[12.7 µM] | - | -
CCOC(=O)[C@]12CCCC=C1N(Cc1ccccc1)C(=O)[C@H](CC(=O)NCc1cccc(C(F)(F)F)c1)C2 | - | . | . | . | - | .
Nc1c(C(=O)N/N=C/c2ccccc2Cl)oc2nc(-c3ccccc3)cc(-c3ccco3)c12 | - | - | - | 20µM | - | -
Cc1nn2c(C)c(C(=O)Nc3ccccc3)cnc2c1C#N | - | - | - | 16µM | - | -
CCOC(=O)c1cc(S(=O)(=O)N2CCN(c3ccccc3OC)CC2)[nH]n1 | . | - | - | 28µM | . | -
CC1=C(C(=O)OC(C)C)C(c2ccc(Cl)cc2)n2c(sc(=Cc3ccc(OCC(=O)O)cc3)c2=O)=N1 (stereo unspecified) | - | . | . | . | - | .
COc1ccccc1Nc1nc(N)nc(CN2CCN(c3ccccc3)CC2)n1 | - | 56µM | 50µM | ? | - | -
Cc1cc(=O)[nH]c(-n2ncc(C#N)c2N)n1 | - | 1.6µM | . | 2.8µM | - | -
Cc1cccc(N2C(=O)C(Cl)=C(Nc3c(C)n(C)n(-c4ccccc4)c3=O)C2=O)c1C | - | - | 50.1µM | 8.91µM | - | -
